Bioassay records as filed in PubChem BioAssay.
Only some compounds are listed: those with a hit (about 1.2% of all), similar ones and a draw of the others.
SRC1 inh – human NCOA1 inhibition. 0.12% of 360,000 active. AID 588354. inhibition, % at 3.6 µM. Q15788. HEK293 GAL4-SRC1 luciferase reporter, luminescence;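 active = inhibition above the campaign mean plus 3 SD, with each screening campaign given its own cutoff, cut at about 60% in these data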;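 also: 0% = DMSO treated cells and 100% = gossypol at 36 µM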
Efflux pump mplx – blocks antifungal efflux pumps in multiplex yeast assay | S. cerevisiae Candida pump triplex, Nile Red efflux | inhibition, % at 10 µM | 0.44% of 330,000 active | AID 485275;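 active = plate passing quality check with inhibition over a set limit, or well fluorescence over plate mean plus 4 SD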;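 also: Nile Red retained in pooled yeast measured as flow cytometry median fluorescence; 0% = buffer negative control and 100% = Enniatin B positive control; higher means more Nile Red kept so more efflux inhibition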
SRC2 inh – inhibits human steroid receptor coactivator 2. Q15596. HEK293 GAL4-SRC2 luciferase reporter, luminescence. inhibition, % at 9 µM. 0.17% of 370,000 active;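 active = inhibition above the mean inhibition of all tested compounds plus 3 SD, set per campaign, cut at about 52% in these data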;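 also: 0% = DMSO treated cells and 100% = cells given Gossypol at 36 µM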
LRH-1 inv ag – NR5A2 inverse agonism in reporter assay; O00482; HEK293T StAR-luciferase reporter, LRH-1 transfected, 24 h; inhibition, % at 3.6 µM; 0.13% of 360,000 active; AID 602396;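 active = inhibition above the mean inhibition of all tested compounds plus 3 SD, cut at about 73% in these data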;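 also: 0% = DMSO wells and 100% = reporter-only cells lacking LRH-1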
Target sequence (O00482 whole entry, looked up): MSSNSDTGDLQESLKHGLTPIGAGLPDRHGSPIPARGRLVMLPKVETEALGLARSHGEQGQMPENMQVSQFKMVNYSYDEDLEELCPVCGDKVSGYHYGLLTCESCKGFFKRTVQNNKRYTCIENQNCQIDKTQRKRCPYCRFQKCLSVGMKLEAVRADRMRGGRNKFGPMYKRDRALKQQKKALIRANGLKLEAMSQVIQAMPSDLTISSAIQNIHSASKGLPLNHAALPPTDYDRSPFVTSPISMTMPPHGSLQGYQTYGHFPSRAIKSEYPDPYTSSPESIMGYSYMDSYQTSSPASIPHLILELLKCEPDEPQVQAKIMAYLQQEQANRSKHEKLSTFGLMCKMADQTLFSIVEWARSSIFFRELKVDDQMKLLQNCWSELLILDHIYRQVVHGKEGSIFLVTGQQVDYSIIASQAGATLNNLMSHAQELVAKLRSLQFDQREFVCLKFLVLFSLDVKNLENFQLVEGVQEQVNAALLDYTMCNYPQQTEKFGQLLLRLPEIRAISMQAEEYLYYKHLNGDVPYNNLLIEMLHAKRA
SRC3 inh – inhibits human SRC3 coactivator; AID 588352; HEK293 GAL4-SRC3 luciferase reporter, luminescence; inhibition, % at 3.6 µM; 0.17% of 360,000 active; Q9Y6Q9;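 active = inhibition above a per-campaign cutoff, the mean of all compounds plus 3 SD, cut at about 60% in these data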;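 also: 0% = DMSO-treated cells and 100% = gossypol-treated cells at 36 µM; higher means less SRC3-driven luciferase light from the GAL4 reporter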
NR2F2 inh – inhibitors of human COUP-TFII (NR2F2); P24468; HEK293T NGFI-A luciferase reporter, luminescence; inhibition, % at 8.6 µM; 0.7% of 370,000 active; AID 686940;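 active = inhibition above a per-plate cutoff, mean inhibition of test wells between control levels plus 3 SD, cut at about 38% in these data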;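 also: cells cotransfected with COUP-TFII expression vector driving the NGFI-A reporter; 0% = median of COUP-TF2 test wells and 100% = reporter-only cells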
VP16 Luc counter – VP16 inhibition counter-screen for COUP-TFII; AID 687007; HEK293 Gal4-VP16 luciferase reporter, luminescence; 25% of 2,500 active; inhibition, % at 8.5 µM; shares compounds with NR2F2 inh; in the data active = inhibition above about 13%
COUP-TFII conf – confirmation of human COUP-TFII (NR2F2) inhibitors; shares compounds with NR2F2 inh; inhibition, % at 8.5 µM; HEK293 NGFI-A luciferase reporter, luminescence; AID 687008; 45% of 2,500 active;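 active = mean inhibition over three repeats above a set limit taken from the earlier primary screen, cut at about 38% in these data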;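 also: 100% = cells given the luciferase reporter alone without the COUP-TF2 vector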
An asterisk follows results filed as active; nt = not tested or not shown.

SMILES	SRC1 inh	Efflux pump mplx	SRC2 inh	LRH-1 inv ag	SRC3 inh	NR2F2 inh	VP16 Luc counter	COUP-TFII conf
CCc1ccc(-c2nnn(CCC(=O)OC)n2)cc1	27	0	76*	23	26	57*	60*	50*
CC(C)Nc1ncnc2c1ncn2[C@H]1CN(Cc2ccc(-c3ccccc3)cc2)C[C@@H](CO)O1	18	nt	24	24	-3	49*	3	18
Cc1cc(C2=NNC(=NC3CC3)SC2)c(C)n1-c1ccccc1F	93*	0	93*	89*	89*	97*	94*	108*
COc1ccccc1N1CCN(Cc2cc(Br)c(O)c3ncccc23)CC1	46	0	28	73*	54	47*	2	15
Cc1ccc(-c2c[n+](CC(=O)Nc3ccc(C)cc3C)c3n2CCC3)cc1	13	0	-13	35	29	-29	nt	nt
Cc1cc2nc(C3CCCN(C(=S)Nc4ccccc4C)C3)[nH]c2cc1C (centres undefined)	14	0	21	15	7	45*	-34	-7
OCC1OC(n2ccc3c(NO)ncnc32)C(O)C1O (centres undefined)	69*	nt	41	98*	85*	47*	27*	28
Cn1c(-c2ccccc2)cnc1SCC(=O)N1CCCCC1	-67	0	6	-100	-30	0	nt	nt
C[N+](C)(C)CCC(=O)N1C/C(=C/c2ccccc2)C(=O)/C(=C\c2ccccc2)C1	-15	nt	6	-8	16	72*	22*	29
COc1ccc(-n2ncc3c(N4CCC(C)CC4)ncnc32)cc1	-71	0	-27	-64	-86	-16	nt	nt
Cc1ccc(C(=O)Nc2ncc([N+](=O)[O-])s2)cc1	3	0	62*	-28	4	63*	-16	6
CCCCOc1ccc(C(=O)Nc2ccncc2)cc1	-9	0	-13	27	9	51*	-60	33
COc1ccc(-c2c(C)nc3c(-c4ccc(F)cc4)cnn3c2N)cc1	-54	1	-31	-31	-61	-42	nt	nt
Cc1ccc(NC(=O)Nc2cccc([N+](=O)[O-])c2)cc1F	-43	0	-50	-97	-35	-16	nt	nt
COc1ccccc1NS(=O)(=O)c1cccc(-n2c(O)c(C=Nc3ccccc3C(=O)O)c3ccccc3c2=O)c1	11	0	3	17	29	39*	-9	46*
Cc1cccc(C(=O)NNC(=O)/C=C/C(=O)O)c1	-50	0	-44	-4	-38	-11	nt	nt
COc1cc(CN2CCC(CO)(Cc3cccc(C(F)(F)F)c3)CC2)ccc1F	-3	0	4	17	31	-13	nt	nt
CN1C(=O)/C(=C/c2ccccc2Cl)Sc2ccc(C(=O)N3CCCC3)cc21	-20	0	3	0	-13	25	nt	nt
Cc1ccc(-c2cc3c(N=O)c4ccccc4c-3n[nH]2)cc1	69*	0	61*	42	73*	84*	37*	86*
CN(c1cccc(NC(=O)c2ccc(N(C)S(=O)(=O)c3ccccc3)cc2)c1)S(C)(=O)=O	21	0	12	28	23	63*	-5	28
O=C(Nc1nc2cc3c(cc2s1)OCCO3)c1ccco1	0	0	59*	11	11	69*	1	19
O=S(=O)(NCc1cccs1)c1ccc(Br)cc1	5	0	15	3	9	6	nt	nt
CCCN(CCC)CCCNC(=O)c1cc2cc3ccc(OC)cc3nc2o1	-23	0	-5	-13	-5	-3	nt	nt
Cc1cc2c(=Cc3ccc(N(C)C)cc3)c3ccccc3n2[n+]1C	53	nt	-41	76*	62	75*	12	63*
COc1cc(C(=O)O/N=C(\N)c2ccccn2)cc(OC)c1OC	-8	0	-6	-13	-4	-7	nt	nt
SMILES	SRC1 inh	Efflux pump mplx	SRC2 inh	LRH-1 inv ag	SRC3 inh	NR2F2 inh	VP16 Luc counter	COUP-TFII conf
COc1ccc2oc(=O)c(-c3cn4ccc(C)cc4n3)cc2c1	-31	0	-36	-20	-44	-25	nt	nt
O=C(Nc1nncs1)c1cc2c(s1)CCC2	-99	0	-81	-68	-55	-37	nt	nt
CC(C)(C)c1ccc(S(=O)(=O)N2CCCC(C(=O)N3CCN(Cc4ccccc4)CC3)C2)cc1 (centres undefined)	nt	nt	12	nt	nt	45*	5	29
CCOC(=O)c1[nH]c2c(c1C)C(=O)CC(c1ccc(OC)c(OC)c1)C2 (centres undefined)	10	0	-30	2	12	11	nt	nt
Cc1cccc(Nc2nc(NCc3ccco3)c3ccccc3n2)c1	-8	3	35	-5	18	63*	6	48*
Cc1ccc(S(=O)(=O)n2nc(C)c(S(=O)(=O)N3CCCCC3)c2C)cc1	-4	0	-14	-4	6	5	nt	nt
O=C(Nc1ccc(Cl)c(Cl)c1)c1cccc(S(=O)(=O)NCc2cccnc2)c1	25	0	16	29	23	53*	0	30
CCCC(=O)N1CCN(S(=O)(=O)c2cc(Cl)ccc2OC)CC1	0	0	-21	-10	23	-8	nt	nt
CC1(C(=O)Nc2ccccc2)CCN1C(=O)C1(c2ccc(Cl)cc2)CC1 (centres undefined)	7	nt	6	-21	-17	76*	4	14
CSc1ncnc2c1ncn2CCCNCC(c1ccccc1)c1ccccc1	1	nt	13	-17	9	6	nt	nt
CCOc1ccc(NC(=O)CCCc2cc(-c3ccc(OCC)cc3)on2)cc1	-44	0	-14	-13	-15	5	nt	nt
CC(=O)c1c(C)[nH]c(C(=O)OCC(=O)Nc2cccc(S(=O)(=O)N3CCCC3)c2)c1C	36	0	19	46	41	66*	-15	36
COC(=O)[C@@H]1C[C@H]2CC[C@H](O)C[C@H]2N1Cc1ccccc1OC(=O)c1cccs1	-7	0	9	-2	1	12	nt	nt
c1csc(CNc2ncnc3sccc23)c1	22	0	15	41	26	63*	11	46*
Cc1cc(OCC(=O)Nc2nnc(C3CC3)s2)ccc1C(C)C	-7	0	-12	-12	4	-2	nt	nt
